Sampled rows, rich in hits. Any-hit rate of the full collection: about 3.4%.
GLS inhibitor: inhibitors of human glutaminase (GLS); O94925; GLS enzymatic activity, qHTS titration; Potency, µM (top dose mostly 45.5 µM), for the others: top-dose activity change, negative = inhibition, most hits filed as inhibitors; actives 0.21% (n = 410,000); AID 624170; also: % is scaled to controls: 0 for no effect and ±100 for the full control effect
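hKGA; 45 mM KH2PO4 pH 8.2 + 0.02% Tween-20; cpd via pin tool; 1 mM Gln soln; GluOx/HRP/Amplex Red; RT 30 min; fluor. t0 & final.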
Mito fusion yeast: mitochondrial division inhibition or fusion activation; S. cerevisiae fusion-defective mutant growth rescue, CellTiterGlo 48 h; Potency, µM (series often up to 46.1 µM), for the others: top-dose growth rescue (activation), actives largely listed as activators; actives 0.23% (n = 320,000); also: % of control where 0% means no effect; nearly all actives have a fitted effect of over 45% in size
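Read-out: ATP-based luminescence (CellTiterGlo, 10 min ambient) reporting growth of fusion-defective ts yeast after 48 hours at 37C on glycerol/ethanol YPEG medium in the presence of compound.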
PKM2 act: activators of human pyruvate kinase M2. AID 1631. actives 0.34% (n = 260,000). Potency, µM (top dose mostly 57.5 µM), inactives show top-dose activation, actives largely listed as activators. purified PKM2, Kinase-Glo ATP luminescence, activation; response scale: 0% is enzyme alone, no compound. P14618; also: % is scaled to controls: 0 for no effect and ±100 for the full control effect; nearly all actives have a fitted effect of over 55% in size
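Purified hPK-M2 (>95% pure) converted ADP (0.1 mM final) to ATP with 0.5 mM PEP in 50 mM imidazole pH7.2, KCl, MgCl2, Tween 20, BSA; 1 h at room temperature. ATP detected by Kinase-Glo luminescence.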
VDR inhibitor: vitamin D3 receptor (human) inhibition; P11473; Potency, µM, inactives show max response, negative = inhibition, hits mostly inhibitors; actives 0.93% (n = 400,000); VDR-SRC2-3 peptide fluorescence polarization, 2 h; also: % is scaled to controls: 0 for no effect and ±100 for the full control effect
Target sequence (P11473 whole entry, looked up): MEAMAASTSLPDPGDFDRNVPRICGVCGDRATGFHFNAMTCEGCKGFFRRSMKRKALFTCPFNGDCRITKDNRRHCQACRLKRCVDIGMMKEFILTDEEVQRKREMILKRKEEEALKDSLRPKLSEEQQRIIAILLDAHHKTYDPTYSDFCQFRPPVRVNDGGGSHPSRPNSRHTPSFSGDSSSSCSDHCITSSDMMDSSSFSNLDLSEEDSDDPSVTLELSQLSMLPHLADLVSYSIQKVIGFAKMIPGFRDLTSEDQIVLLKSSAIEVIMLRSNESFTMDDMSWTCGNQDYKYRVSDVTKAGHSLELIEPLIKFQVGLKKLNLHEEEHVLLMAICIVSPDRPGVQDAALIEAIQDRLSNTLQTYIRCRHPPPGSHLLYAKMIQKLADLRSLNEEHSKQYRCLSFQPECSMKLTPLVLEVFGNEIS
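FP read-out; VDR + SRC2-3 coactivator peptide; 23 nl compound by pintool; 2 h RT incubation; reagents held at 4 deg C, protected from light.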
KAT2A inh: blocks human GCN5L2 histone acetyltransferase; Q92830; GCN5L2 HAT assay, ThioGlo1 CoA-SH fluorescence; AID 504327; Potency, µM (titrated, usually from 58.9 µM), without a hit: at the top dose activity change, negative = inhibition, most hits filed as inhibitors; actives 0.21% (n = 390,000); also: % is scaled to controls: 0 for no effect and ±100 for the full control effect
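Preincubate 20nM GCN5L2 with compound 15 min, RT → add 50uM ThioGlo1 + 75uM H3(1-25) + 70uM acetyl-CoA → read fluorescence 0 and 20 min. Primary qHTS; fluorescent artifacts likely.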
PLK1 PBD block: PLK1 (human) polo-box domain binding inhibition; actives 2.8% (n = 360,000); Plk1 PBD binding of FITC phosphopeptide, fluorescence polarization; Potency, µM, inactives show max response, negative = inhibition, hits mostly inhibitors; also: series mostly up to about 57 µM; % is scaled to controls: 0 for no effect and ±100 for the full control effect; nearly all actives have a fitted effect of over 65% in size
Active calls of the source: *; ? = inconclusive; nt = no result shown; ! = a repeat was not active; [ ] = remark or other dose. Calls follow the shape of the dose curve; as a rule, active = well fitted curve in the direction sought with a large enough effect; inconclusive = small, poorly fitted or top-dose-only effect, or another doubt; inactive = no such curve, though single readings can be large; an effect the other way counts as inactive or inconclusive. Potency is read from the fitted curve at half-maximal effect.

SMILES | GLS inhibitor | Mito fusion yeast | PKM2 act | VDR inhibitor | KAT2A inh | PLK1 PBD block
COc1ccc(N2CCN(C(=O)CSc3nc(-c4ccccc4)no3)CC2)cc1 | -2.7% | nt | nt | 4.4% | -7.3% | nt
CC[C@H]1C(c2ccccc2)=NN(c2ccccc2)[C@@H]1CO | nt | nt | nt | -15.4% | -26.6%[88.6 µM] | nt
Cc1ccc(/C=C(\CCC(=O)O)c2nc3ccccc3s2)cc1[N+](=O)[O-] | 5.2% | 8.4% | 3.2% | -20.9% | 2.6% | ?
Cc1cccnc1C(NC(=O)C1CCN(Cc2ccc3ccccc3n2)CC1)c1ccc(Cl)cc1 (stereo not drawn) | -25.9% | nt | nt | nt | nt | -12.2%
COc1ccc(Cl)cc1S(=O)(=O)NC(C)C(=O)NCc1ccncc1 (stereo not drawn) | 23.3% | -1.1% | nt | -10.9% | 1.5% | -13.9%
Cc1ccc(S(=O)(=O)N2CCCN(S(=O)(=O)c3ccc(C)cc3)CC2)cc1 | 6.8% | -3.2% | 8.91µM* | -11.1% | -19.6% | -7.9%
O=C(O)C1=C(CSc2nnnn2CS(=O)(=O)O)CS[C@@H]2[C@H](NC(=O)[C@H](O)c3ccccc3)C(=O)N12 | ? | nt | nt | 39.8µM* | -15.7% | nt
CCC(NC(=O)OCc1ccccc1)C(=O)Oc1ccc2ccc(=O)oc2c1 (stereo not drawn) | 16.9% | 9.2% | nt | ? | -25.3% | 29.9µM*
Cc1ccc(S(=O)(=O)n2nc(OC(=O)c3c(-c4ccccc4Cl)noc3C)cc2N)cc1 | ? | -2.4% | 1.4% | -21.3% | -10.3% | 2.67µM*
CCC(=O)OCCNc1cc(Sc2nc3ccccc3[nH]2)c2nonc2c1[N+](=O)[O-] | ? | 10.9% | ? | ? | 25.1% | 1.19µM*
CC(C)(C)NC(=O)N1CCC(C(=O)O)CC1 | -9.6% | nt | nt | 14.5% | 2.5% | nt
Cc1ccc2[nH]c(=O)c(CN(Cc3cccnc3)Cc3nnnn3CCN3CCOCC3)cc2c1 | ? | -1.0% | -3.4% | 3.1% | -3.6% | 4.74µM*
Cc1ccccc1/C=N/Nc1nc2ccccc2c(=O)n1O | 9.5% | 2.0% | 1.8% | -10.8% | 1.1% | 11.9µM*
CC(NC(=O)c1cccs1)c1ccc(Br)cc1 (stereo not drawn) | 4.6% | nt | nt | 4.6% | nt | -28.0%
CN1CCN(c2nc3cc(C(F)(F)F)ccc3n3cccc23)CC1 | 14.0% | 18.4µM* | nt | -6.5% | -18.9% | -7.9%
CC1(C)Cc2c(C#N)c(SCC(=O)c3ccccc3)nc(N3CCOCC3)c2CS1 | 12.3% | ? | -17.0% | -12.0% | -7.4% | 29.9µM*
Cc1nc(Nc2c(Cl)cccc2Cl)sc1C(=O)Nc1ccccc1 | 1.5% | 17.8µM* | 2.5% | -7.8% | 2.7% | -12.6%
CC#CCC1(C(=O)OC)C(=O)NC[C@H]1c1ccccc1 (stereo partly drawn) | nt | nt | nt | -6.3% | nt | nt
CC(=O)C(=Cc1ccc(C(=O)O)cc1)C(C)=O | -10.3% | -2.2% | -3.5% | ? | -7.6% | -8.9%
COCCOC(=O)c1c(C)oc2ccc(OC(=O)c3ccco3)cc12 | -4.8% | ? | 4.0% | 1.2% | -3.2% | 2.8%
CCOC(=O)CN1C(=O)N[C@@H](c2cccc(C(F)(F)F)c2)[C@H](C(=O)OC)[C@H]1C | nt | nt | -8.1%[11.5 µM] | nt | nt | nt
O=[N+]([O-])c1ccccc1/C=C/C=N/Nc1nc(N2CCCCC2)nc(N2CCCCC2)n1 | 5.1% | 3.0% | -3.9% | ? | -10.4% | 26.7µM*
S=C(NCCc1ccccc1)N/N=C/C1CCCCC1 | nt | -9.2% | 3.8% | nt | -3.7% | nt
CCc1nc2ccc(C(=O)NCc3ccccc3OC)cn2c1N(CC)CCN(C)C | 6.1% | nt | nt | nt | nt | 2.2%
c1ccc(-c2noc(CN3CCN(c4cnccn4)CC3)n2)cc1 | 0.0% | -0.7% | 2.7% | -9.6% | -21.2% | 13.4µM*
SMILES | GLS inhibitor | Mito fusion yeast | PKM2 act | VDR inhibitor | KAT2A inh | PLK1 PBD block
CC(=O)Nc1cc(-c2ccc(CO)cc2)cn2c(-c3ccc(F)cc3)cnc12 | 11.3% | nt | nt | nt | nt | ?
O=C(c1cccs1)N1CCN(c2nnc(-c3ccccc3)c3ccccc23)CC1 | -5.1% | 27.3% | 2.9% | 8.2% | ? | -9.5%
Cc1ccc(/C=C2/C(=O)ON=C2c2ccccc2)o1 | ? | -3.9% | ? | 23.0% | ? | 0.67µM*
CCOC(=O)c1c(NC(=O)COC)sc(C)c1C | 8.6% | 9.8% | -3.5% | 14.5% | 0.4% | -2.6%
Cc1ccc(NC(=O)c2cc(-c3ccc(F)cc3)on2)cc1C | -2.3% | -7.1% | -5.1% | -29.6% | 1.3% | 23.8µM*
C=CCOn1c(=O)c(-c2ccc(OC)cc2)[n+]([O-])c2ccccc21 | -0.3% | 0.7% | 5.1% | -5.0% | -0.7% | 11.9µM*
COCCNC(=O)C1(C)CCN(C(=O)Cc2ccc(OC)c(OC)c2)C1 (stereo not drawn) | ? | nt | nt | nt | nt | -3.6%
O=C(CCc1nnc2ccc(NCc3ccccc3)nn12)NC1CCCCC1 | 14.3% | -1.4% | nt | -12.9% | -4.6% | 23.8µM*
COC(=O)c1sc(-c2ccc(C(C)(C)C)cc2)cc1NC(=O)c1ccccc1C(=O)O | -4.1% | 4.7% | 1.8% | ? | ? | 21.2µM*
O=C1c2ccccc2C(Nc2ccc3c(c2)OCO3)N1Cc1ccc2c(c1)OCO2 (stereo not drawn) | -1.9% | ? | -1.4% | 4.7% | 0.7% | -0.5%
OC[C@@H]1[C@@H](c2ccc(Cl)cc2)C(c2cccc(Cl)c2)=NN1c1ccccc1 | 1.2% | nt | nt | -21.6% | 28.2µM*! | -12.4%
CCN(CC)S(=O)(=O)c1cccc(C(=O)NCC2CCCO2)c1 (stereo not drawn) | -7.2% | -0.7% | 0.8% | 19.2% | -6.3% | -4.5%
Cc1ccc(C)c(S(=O)(=O)Nc2ccc(O)c3ccccc23)c1 | 13.5% | -14.9% | 7.6% | ? | -6.7% | 23.8µM*
Cc1ccc(NS(=O)(=O)c2ccc3c(c2)[C@H]2C=CC[C@H]2[C@@H](c2ccc(F)cc2)N3)cc1C | 1.3% | nt | nt | -15.6% | -1.6% | nt
COc1ccc(/C=C/C(=O)OCC(=O)c2ccc3c(c2)NC(=O)CO3)cc1 | -10.9% | 0.7% | -0.6% | 7.5% | 1.1% | -7.1%
COC(=O)C1=C(C)NC(COC(N)=O)=C(C(=O)OC(C)C)C1c1cccc(Cl)c1Cl (stereo not drawn) | -2.7% | nt | nt | nt | nt | nt
CC(=O)[C@]1(O)CCC2C3CC(C)C4=CC(=O)C=CC4(C)[C@@]3(F)C(O)C[C@]21C (stereo partly drawn) | nt | nt | nt | -2.8% | -1.7% | nt
COC(=O)C1(C(=O)OC)C/C=C\Cc2ccccc2[C@@H]1C[N+](=O)[O-] | nt | nt | nt | -17.4% | nt | nt
NC(=O)/C(=N\OC(=O)c1ccco1)c1nc(-c2ccc(Br)cc2)cs1 | 30.3% | -0.3% | 2.8% | -16.1% | 3.1% | 5.32µM*
c1ccc(Sc2ncccn2)nc1 | -2.0% | 3.7% | 4.1% | -9.9% | -0.4% | 26.7µM*

High-throughput results from PubChem.
